In PubChem BioAssay (Tox21):
Records with an inconclusive call do not appear. The source made the active and inactive calls. Unless noted, calls follow the shape of the dose curve; as a rule, active = well fitted curve in the direction sought with a large enough effect in the repeat runs; inconclusive = weak or mixed curves; inactive = no such curve, though single readings can be large; an effect the other way counts as inactive or inconclusive.

Assays:
[1] = qHTS assay for small molecules that induce genotoxicity in human embryonic kidney cells expressing luciferase-tagged ATAD5 (AID 651632); also: nearly all actives have a fitted effect of over 15% in size; also: potency is read from the fitted curve at half-maximal effect
How it was run: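 A rise in luciferase signal from ATAD5-tagged HEK293T cells marks genetic stress. Cells were exposed to compounds for 16 hr at 37C, 5% CO2, then luciferase was quantified after a 30 min room-temperature incubation with Amplite.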

[2] = qHTS assay for small molecules that induce genotoxicity in human embryonic kidney cells expressing luciferase-tagged ATAD5 - cell viability (AID 651634; calls by dose curve; also: nearly all actives have a fitted effect of over 25% in size; also: potency is read from the fitted curve at half-maximal effect)
How it was run: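 Cytotoxicity counter-readout: after 15.5 hr compound treatment at 37C, live-cell protease activity in ATAD5-luciferase HEK293T cells measured by CellTiter-Fluor fluorescence, 30 min development at 37C.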

[3] = qHTS assay for small molecule disruptors of the mitochondrial membrane potential - cell viability (AID 720634; calls by dose curve; also: nearly all actives have a fitted effect of over 20% in size; also: potency is read from the fitted curve at half-maximal effect)
How it was run: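 Cytotoxicity was quantified from ATP content by CellTiter-Glo luminescence in the same wells as the MMP dye read-out. HepG2 (2,000 cells/well) were plated overnight and exposed to compounds for 1 hr at 37 C.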

[4] = qHTS assay to test for compound auto fluorescence at 590 nm (red) in HepG2 cells (AID 720674)
How it was run: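 Compound auto-fluorescence is scored relative to Rose Bengal sodium, measured at 540/590 nm in live HepG2 cultures after 1 hr compound contact (37 C, 5% CO2).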

[5] = qHTS assay to test for compound auto fluorescence at 535 nm (green) in HepG2 cells (AID 720675)
[6] = qHTS assay to test for compound auto fluorescence at 460 nm (blue) in HEK293 cells (AID 720678)
How it was run: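 Blue-channel (Ex/Em 405/460 nm) intensity measured in HEK293 cultures after overnight compound exposure at 37C; signal expressed relative to triamterene. Cells plated 2,000 per well in 10% dialyzed FBS medium and allowed 4-5 hr to attach.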

[7] = qHTS assay to test for compound auto fluorescence at 535 nm (green) in HEK293 cells (AID 720680)
[8] = qHTS assay to test for compound auto fluorescence at 460 nm (blue) in HEK293 cell free culture (AID 720681)
How it was run: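 Test compounds were pinned into cell-free culture medium (DMEM with 10% FBS) and fluorescence was read directly at Ex/Em 405/460 nm. Signals were expressed as fluorescence equivalents of triamterene, with DMSO vehicle as control.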

[9] = qHTS assay to test for compound auto fluorescence at 535 nm (green) in HEK293 cell free culture (AID 720682)
How it was run: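 DMEM + 10% FBS, cell-free; cpd or DMSO pinned in; Ex485/Em535 read; output as fluorescein-equivalent signal.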

[10] = qHTS assay to test for compound auto fluorescence at 590 nm (red) in HEK293 cell free culture (AID 720683)
How it was run: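 Tox21 10K library compounds were pinned into cell-free DMEM with 10% FBS and fluorescence was read at excitation 540 nm. Activity is expressed as Rose Bengal sodium equivalency.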

[11] = qHTS assay to test for compound auto fluorescence at 590 nm (red) in HepG2 cell free culture (AID 720684)
How it was run: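 Ex 540 / Em 590 nm read of compound in cell-free MEM (10% FBS). Rose Bengal sodium reference.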

[12] = qHTS assay to test for compound auto fluorescence at 460 nm (blue) in HepG2 cell free culture (AID 720685)
How it was run: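 Cell-free plates of MEM plus 10% FBS received 23 nL compound or DMSO vehicle; blue-channel (405/460 nm) intensity scored against triamterene as reference fluorophore.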

[13] = qHTS assay to test for compound auto fluorescence at 535 nm (green) in HepG2 cell free culture (AID 720686)
[14] = qHTS assay to test for compound auto fluorescence at 460 nm (blue) in HepG2 cells (AID 720687)
How it was run: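 Cells (2,000/well in MEM with 10% FBS) attached overnight at 37 C, then were exposed to compound or DMSO for 1 hr at 37 C, 5% CO2. Fluorescence read at Ex/Em 405/460 nm, expressed as triamterene-equivalent signal.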

[15] = qHTS assay for small molecule agonists of the p53 signaling pathway - cell viability (AID 651633; calls by dose curve;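 also: p53RE-bla HCT reporter cells with a stable beta-lactamase p53 reporter; series mostly up to about 83 µM; nearly all actives have a fitted effect of over 30% in size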)
How it was run: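 p53RE-bla cells, seeded at 4,000 per well and rested 5 h at 37 C/5% CO2, received compounds in DMSO for 16 h at 37 C. CellTiter-Glo was then added, and luminescence was read after 30 min at room temperature to gauge cytotoxicity.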

[16] = qHTS assay to test for compound auto fluorescence at 590 nm (red) in HEK293 cells (AID 720679)
How it was run: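 Red-channel autofluorescence (Ex/Em 540/590 nm; Rose Bengal sodium reference) was measured after overnight 37C, 5% CO2 exposure of attached HEK293 cells, 2,000 per well in medium with 10% dialyzed FBS.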

[17] = target: Glucocorticoid receptor (Homo sapiens) (UniProt P04150); test: qHTS assay to identify small molecule agonists of the glucocorticoid receptor (GR) signaling pathway (AID 720691; active = well fitted activation curve with a large enough effect in the signal ratio in the repeat runs, not every such curve was filed as active; the % refers to the signal ratio)
How it was run: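 Agonist-mode qHTS in HeLa cells stably expressing a glucocorticoid-response-element beta-lactamase reporter. Fluorescence intensity read with FRET substrate (2 h, room temperature) after 18 h compound treatment at 37 C.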

[18] = target: Glucocorticoid receptor (Homo sapiens) (UniProt P04150); test: qHTS assay to identify small molecule antagonists of the glucocorticoid receptor (GR) signaling pathway (AID 720692; active = well fitted inhibition curve with a large enough effect in the signal ratio in the repeat runs, not every such curve was filed as active; the % refers to the signal ratio; also: potency is read from the fitted curve at half-maximal effect)
How it was run: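 Inhibition of dexamethasone-driven (5 nM final) beta-lactamase expression was measured in GRE-reporter HeLa cells over 18 h at 37C. Fluorescence was read after 2 h with the B/G FRET substrate at room temperature.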

[19] = qHTS assay for small molecule disruptors of the mitochondrial membrane potential (AID 720635); also: potency is read from the fitted curve at half-maximal effect
How it was run: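 HepG2 cells (2,000/well) attached overnight at 37C, then took compound for 1 hr at 37C, 5% CO2. Mito-MPS dye was added for 30 min; fluorescence was read at 490/535 nm (monomers) and 540/590 nm (aggregates).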

Measured: Potency

Sequence of Glucocorticoid receptor (Homo sapiens) (P04150 whole entry, looked up): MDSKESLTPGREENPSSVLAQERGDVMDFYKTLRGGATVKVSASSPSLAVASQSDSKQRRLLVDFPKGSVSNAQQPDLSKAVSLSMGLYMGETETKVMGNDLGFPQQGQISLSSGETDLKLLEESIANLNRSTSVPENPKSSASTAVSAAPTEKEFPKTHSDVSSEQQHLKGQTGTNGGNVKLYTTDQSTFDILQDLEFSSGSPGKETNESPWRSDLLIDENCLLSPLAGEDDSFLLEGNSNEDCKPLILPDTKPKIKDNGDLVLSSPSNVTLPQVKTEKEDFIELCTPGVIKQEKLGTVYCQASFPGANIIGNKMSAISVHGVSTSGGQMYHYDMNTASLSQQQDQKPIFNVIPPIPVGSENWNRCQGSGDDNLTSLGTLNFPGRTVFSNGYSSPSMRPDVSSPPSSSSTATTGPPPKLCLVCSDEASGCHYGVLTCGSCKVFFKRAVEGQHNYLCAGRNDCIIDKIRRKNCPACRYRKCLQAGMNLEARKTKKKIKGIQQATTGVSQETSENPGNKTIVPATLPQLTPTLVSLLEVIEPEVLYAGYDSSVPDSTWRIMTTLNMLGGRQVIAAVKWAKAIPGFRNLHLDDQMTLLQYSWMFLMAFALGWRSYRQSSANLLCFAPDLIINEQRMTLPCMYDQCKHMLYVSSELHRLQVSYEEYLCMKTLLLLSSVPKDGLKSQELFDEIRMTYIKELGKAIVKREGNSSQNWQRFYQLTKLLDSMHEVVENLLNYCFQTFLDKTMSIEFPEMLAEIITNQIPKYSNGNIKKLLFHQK

CC1CN1P(=O)(N1CC1C)N1CC1C (stereo not given)
not listed: [15] | [16] | [17] | [18] | [19]
inactive: all other assays above

CN1C(=S)CN=C(c2ccccc2)c2cc(Cl)ccc21
active: [18] 12 µM
not listed: [1] | [19]
inactive: all other assays above

CC1(C)COP(Oc2ccccc2)OC1
not listed: [1]
inactive: all other assays above

CCCCOP(=O)(O)OCCCC
not listed: [9] | [14] | [15]
inactive: all other assays above

C#CCN1C(=O)COc2cc(F)c(N3C(=O)C4=C(CCCC4)C3=O)cc21
not listed: [3] | [9] | [15] | [19]
inactive: all other assays above

O=C(O)c1cccc(Cl)c1
not listed: [1] | [6] | [17] | [18] | [19]
inactive: all other assays above

C1CCC(C2CCCCC2)CC1
not listed: [9] | [15] | [17] | [18] | [19]
inactive: all other assays above

COc1cc(OC)nc(NC(=O)NS(=O)(=O)c2ncccc2OCC(F)(F)F)n1
not listed: [1] | [6] | [12]
inactive: all other assays above

CNC(=O)Oc1cccc(C(C)C)c1
not listed: [1] | [2] | [15] | [19]
inactive: all other assays above

CNC(=O)N(C)c1nc2ccccc2s1
not listed: [1] | [14] | [15]
inactive: all other assays above

C[N+](C)=CCl
not listed: [2] | [18] | [19]
inactive: all other assays above

COC(=O)c1ccccc1S(=O)(=O)NC(=O)Nc1nc(C)cc(C)n1
not listed: [2] | [14] | [19]
inactive: all other assays above

O=C(O)C(Br)CBr (stereo not given)
not listed: [1] | [2] | [6] | [9] | [16]
inactive: all other assays above

CCCSP(=O)(OCC)Oc1ccc(Br)cc1Cl (stereo not given)
active: [3] 16.7 µM | [19] 1.05 µM
not listed: [1] | [2] | [14] | [15] | [17] | [18]
inactive: all other assays above

CCN(CC)CCOC(=O)C(C)(c1ccccc1)c1ccccc1
not listed: [2] | [17] | [18] | [19]
inactive: all other assays above

O=C1OC(c2ccc(O)c(S(=O)(=O)O)c2)(c2ccc(O)c(S(=O)(=O)O)c2)c2c(Br)c(Br)c(Br)c(Br)c21
not listed: [1] | [6] | [18] | [19]
inactive: all other assays above

CCc1cc2c(s1)-n1c(C)nnc1CN=C2c1ccccc1Cl
active: [18] 19 µM
not listed: [1] | [17] | [19]
inactive: all other assays above

CC(C)(C)OC(=O)c1ncn2c1[C@@H]1CCCN1C(=O)c1c(Br)cccc1-2
not listed: [2] | [15] | [16] | [17] | [18] | [19]
inactive: all other assays above

C[C@]12CC[C@H]3[C@@H](CC=C4C[C@@H](O)CC[C@@]43C)[C@@H]1CC[C@@H]2O
active: [18] 6.01 µM
not listed: [1] | [3] | [14] | [16] | [17] | [19]
inactive: all other assays above

CC(Oc1ccc(Oc2ncc(C(F)(F)F)cc2Cl)cc1)C(=O)O (stereo not given)
not listed: [2] | [6] | [16] | [18] | [19]
inactive: all other assays above

C(CCOCC1CO1)COCC1CO1 (stereo not given)
not listed: [1]
inactive: all other assays above

CCOP(=O)(OCC)OP(=O)(OCC)OCC
not listed: [1] | [9] | [17] | [18]
inactive: all other assays above

O=[N+]([O-])c1cccc2c([N+](=O)[O-])cccc12
not listed: [15] | [19]
inactive: all other assays above

CC1(C(=O)Nc2ccc(O)c(Cl)c2Cl)CCCCC1
active: [19] 7.7 µM
not listed: [1] | [3] | [16] | [17] | [18]
inactive: all other assays above

CCCSP(=S)(OCC)Oc1ccc(Cl)cc1Cl (stereo not given)
not listed: [3] | [6] | [9] | [15] | [19]
inactive: all other assays above

Nc1c(Br)cc([N+](=O)[O-])cc1[N+](=O)[O-]
active: [2] 49.1 µM | [3] 61.8 µM | [19] 8.73 µM
not listed: [1] | [15] | [17] | [18]
inactive: all other assays above

CCCCOC(=O)c1ccccc1N
not listed: [1] | [12] | [19]
inactive: all other assays above

Cc1ncc2n1-c1ccc(Cl)cc1C(c1ccccc1F)=NC2
active: [1] 26.6 µM | [18] 16.9 µM
not listed: [2] | [6] | [19]
inactive: all other assays above
